From PubChem BioAssay (NCATS)
Results filed as inconclusive are left out. Active and inactive are the calls of the source. Calls come from the whole dose curve; as a rule, active = well fitted curve in the direction sought with a large enough effect; inconclusive = small, poorly fitted or top-dose-only effect, or another doubt; inactive = no such curve, though single readings can be large; an effect the other way counts as inactive or inconclusive.

Tests used:
[1] = qHTS of pediatric cancer cell lines to identify multiple opportunities for drug repurposing: Primary screen for Saos-2 cells (AID 1347097); note: nearly all actives have a fitted effect of over 40% in size
Summary of the method: (§1)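 Luminescence from CellTiter-Glo served as readout of metabolically active cells after 48 h compound exposure. Titrations: MIPE 11-point, from 0.78 nM; NPC 8-point, from 0.59 nM (final). Concentration-response curves came straight from the primary screen.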

[2] = qHTS of pediatric cancer cell lines to identify multiple opportunities for drug repurposing: Primary screen for SK-N-SH cells (AID 1347098);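 note: DMSO served as neutral control and bortezomib at 2.3 µM as positive control; nearly all actives have a fitted effect of over 65% in size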
Summary of the method: (§2)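 Cells (500-1,000/well) rested 5 h, then received compounds for 48 h; metabolically active cells were measured by CellTiter-Glo luminescence. Final concentrations spanned up to 46 µM (MIPE, 11-point) or 0.59 nM-46 µM (NPC, 8-point) in primary screens, 11-point in follow-ups.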

[3] = qHTS of pediatric cancer cell lines to identify multiple opportunities for drug repurposing: Primary screen for NB1643 cells (AID 1347099); note: nearly all actives have a fitted effect of over 50% in size
Summary of the method: as §1

[4] = qHTS of pediatric cancer cell lines to identify multiple opportunities for drug repurposing: Primary screen for LAN-5 cells (AID 1347100)
Summary of the method: (§3)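 Viability after 48 h compound treatment at 37C, 500-1,000 cells/well, read as ATP luminescence with CellTiter-Glo. Primary screens used 11-point (MIPE, 0.78 nM-46 µM) or 8-point (NPC, 0.59 nM-46 µM) final concentrations; follow-up screens used 11-point dilutions.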

[5] = qHTS of pediatric cancer cell lines to identify multiple opportunities for drug repurposing: Primary screen for BT-12 cells (AID 1347101); note: nearly all actives have a fitted effect of over 25% in size
Summary of the method: as §2

[6] = qHTS of pediatric cancer cell lines to identify multiple opportunities for drug repurposing: Primary screen for Rh18 cells (AID 1347102); note: nearly all actives have a fitted effect of over 65% in size
Summary of the method: as §3

[7] = qHTS of pediatric cancer cell lines to identify multiple opportunities for drug repurposing: Primary screen for OHS-50 cells (AID 1347103); note: nearly all actives have a fitted effect of over 40% in size
Summary of the method: as §2

[8] = qHTS of pediatric cancer cell lines to identify multiple opportunities for drug repurposing: Primary screen for RD cells (AID 1347104); note: nearly all actives have a fitted effect of over 55% in size
Summary of the method: as §1

[9] = qHTS of pediatric cancer cell lines to identify multiple opportunities for drug repurposing: Primary screen for MG 63 (6-TG R) cells (AID 1347105); note: nearly all actives have a fitted effect of over 50% in size
Summary of the method: as §1

Measured: Potency

Nc1ncnc(Nc2ccccc2)n1
inactive: [1] | [2] | [3] | [4] | [5] | [6] | [7] | [8] | [9]

NS(=O)(=O)c1ccc(C(=O)O)cc1
inactive: [1] | [2] | [3] | [4] | [5] | [6] | [7] | [8] | [9]

O=C1c2cccc(O)c2C(=O)c2c(O)cccc21
inactive: [1] | [2] | [3] | [5] | [6] | [7] | [8] | [9]

CC[C@H](C)[C@H](N)C(=O)O
inactive: [1] | [2] | [3] | [4] | [5] | [6] | [7] | [8] | [9]

CCOc1ccccc1O[C@H](c1ccccc1)[C@H]1CNCCO1
inactive: [1] | [3] | [4] | [5] | [6] | [8] | [9]

O=C(O)C(S)C(S)C(=O)O (stereo not given)
inactive: [1] | [2] | [3] | [4] | [5] | [6] | [7] | [8] | [9]

CC(=O)NCc1c(I)c(NC(C)=O)c(I)c(C(=O)O)c1I
inactive: [1] | [2] | [3] | [4] | [5] | [6] | [7] | [8] | [9]
